The list is not random: actives were taken first. Their share in the collection is about 3.5%.
TEAD-YAP inh: TEAD-YAP interaction inhibition, primary screen, TEAD-YAP interaction inhibitor project, luminescence, HEK-TIYL cells. 1.4% of 640,000 active. inhibition, % at 9.12 µM. AID 1259422, 2018. TEAD-Gal4/YAP UAS-luciferase luminescence; in the data active = inhibition above about 32%;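 note: 0% = median of test compound wells and 100% = reference inhibitor wells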
FBW7 activator: FBW7 E3 ligase activators, primary screen, biochemical, AlphaScreen, human. AlphaScreen FBW7–phospho-cyclin E peptide binding, activator screen. normalized activity (activation), % at 26.1 µM. 0.13% of 650,000 active. F-box/WD repeat-containing protein 7 (Homo sapiens), Q969H0; in the data active = normalized activity above about 1.9%;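 note: purified mutant Fbw7 with reduced substrate affinity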
Target sequence (Q969H0 whole entry, looked up): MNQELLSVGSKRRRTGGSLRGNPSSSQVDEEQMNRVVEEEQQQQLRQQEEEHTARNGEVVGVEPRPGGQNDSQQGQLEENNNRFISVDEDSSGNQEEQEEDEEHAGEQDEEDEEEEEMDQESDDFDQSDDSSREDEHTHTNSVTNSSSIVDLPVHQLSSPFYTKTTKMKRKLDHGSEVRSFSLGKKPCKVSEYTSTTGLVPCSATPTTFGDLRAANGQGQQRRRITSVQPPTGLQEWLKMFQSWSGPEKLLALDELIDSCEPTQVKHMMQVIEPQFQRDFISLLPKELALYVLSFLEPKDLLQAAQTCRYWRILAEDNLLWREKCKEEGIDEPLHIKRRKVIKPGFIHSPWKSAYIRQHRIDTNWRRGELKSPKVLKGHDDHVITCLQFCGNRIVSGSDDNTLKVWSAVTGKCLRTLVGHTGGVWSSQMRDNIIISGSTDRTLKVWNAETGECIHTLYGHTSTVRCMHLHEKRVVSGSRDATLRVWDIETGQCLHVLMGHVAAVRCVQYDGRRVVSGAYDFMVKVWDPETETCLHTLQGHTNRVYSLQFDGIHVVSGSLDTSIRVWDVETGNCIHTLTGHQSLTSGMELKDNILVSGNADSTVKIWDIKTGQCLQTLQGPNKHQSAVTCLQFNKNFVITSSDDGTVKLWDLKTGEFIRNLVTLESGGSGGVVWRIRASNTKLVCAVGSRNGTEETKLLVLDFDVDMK
MITF inh: MITF inhibitors, primary screen, biochemical, AlphaScreen, human; Microphthalmia-associated transcription factor (Homo sapiens), O75030; AlphaScreen MITF homodimerization, bead proximity signal; inhibition, % at 2.6 µM; 0.91% of 650,000 active; in the data active = inhibition above about 50%;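 note: 0% = vehicle wells with protein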
GPR151 activ: activators of human GPR151, primary screen, cell-based, PathHunter beta-arrestin, luminescence; G-protein coupled receptor 151 (Homo sapiens), Q8TDV0; PathHunter beta-arrestin GPR151 cells; activation, % at 11.2 µM; 1% of 650,000 active; AID 1508602, 2020; in the data active = activation above about 4.9%;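 note: 0% = median of compound wells and 100% = cells with positive control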
MITF inh conf: MITF inhibitors, retest of hits, confirmation, biochemical, AlphaScreen, triplicate | shares compounds with MITF inh | AlphaScreen MITF homodimerization, biotin/His-MITF beads | inhibition, % at 2.6 µM | 16% of 4,700 active | AID 1259372, 2018;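 active = inhibition above a cutoff derived from the DMSO control wells, cut at about 28% in these data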;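 note: 0% = MITF dimer wells with DMSO only; inhibitors lower the bead chemiluminescence by keeping MITF from dimerizing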
AlphaScreen DR: AlphaScreen optical interference compounds, dose response, counter-screen, biochemical, HTS. shares compounds with MITF inh. AlphaScreen optical interference counterscreen, cell-free. IC50, µM. 6% of 480 active; call rule not given here
AlphaScreen intf2: AlphaScreen optical interference compounds, counter-screen for MITF inhibitor project, biochemical, triplicate. shares compounds with MITF inh. LysRS AlphaScreen counterscreen, signal interference. inhibition, % at 2.6 µM. 7.6% of 4,700 active. AID 1259376, 2018;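 active = inhibition above a cutoff derived from the DMSO control wells, cut at about 30% in these data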
The depositor's hits bear a star.

What do the screens show for `O=S(=O)(c1cccc(S(=O)(=O)N2CCN(Cc3ccccc3)CC2)c1)N1CCCC1`?
TEAD-YAP inh: 7; FBW7 activator: 0; MITF inh: 53*; GPR151 activ: 1; MITF inh conf: 9; AlphaScreen intf2: 14

What do the screens show for `CCOC(=O)C1=C(CN2CCCc3ccccc32)NC(=O)NC1c1ccccc1` (stereo not given)?
TEAD-YAP inh: 17; FBW7 activator: 0; MITF inh: -1; GPR151 activ: -2

What do the screens show for `O=C1OC(OC(=O)c2ccccc2)C(Nc2ccccc2)=C1Cl` (stereo not given)?
TEAD-YAP inh: -1; FBW7 activator: 0; MITF inh: -2; GPR151 activ: -2

What do the screens show for `COc1cccc(NC(=S)N(CCCN2CCC(C)CC2)Cc2cccs2)c1`?
TEAD-YAP inh: -12; FBW7 activator: 0; MITF inh: 79*; GPR151 activ: -2; MITF inh conf: -5; AlphaScreen intf2: -2

Results for CCOC(=O)c1sc(NC(=O)CN2C(C)CCCC2C)c(C(=O)OCC)c1C (stereo not given) ?
TEAD-YAP inh: -3; FBW7 activator: 0; MITF inh: 58*; GPR151 activ: 2; MITF inh conf: -5; AlphaScreen intf2: 3

What do the screens show for `O=C1NC(=O)/C(=C\c2ccc(O)cc2O)S1`?
TEAD-YAP inh: -23; FBW7 activator: 0; MITF inh: 83*; GPR151 activ: 1; MITF inh conf: 81*; AlphaScreen DR: >6.5; AlphaScreen intf2: -6

How did O=CN1CCN(C(=O)COc2ccc(Br)cc2Cl)CC1 do in these assays?
TEAD-YAP inh: 6; FBW7 activator: 0; MITF inh: 70*; GPR151 activ: 1; MITF inh conf: 1; AlphaScreen intf2: 7

Results for C=CCn1c2ccccc2n2cc(-c3ccccc3)nc12 ?
TEAD-YAP inh: -12; FBW7 activator: 1; MITF inh: 10; GPR151 activ: -2

What do the screens show for `COc1ccc(OC)c(CN2CCN(Cc3ccc(F)cc3)CC2)c1`?
TEAD-YAP inh: 2; FBW7 activator: 0; MITF inh: 83*; GPR151 activ: 0; MITF inh conf: 37*; AlphaScreen DR: >6.1; AlphaScreen intf2: 16

What do the screens show for `CCN1CCN(CCCNC(=O)Cn2c(C)cc3ccccc3c2=O)CC1`?
TEAD-YAP inh: -4; FBW7 activator: 0; MITF inh: 7; GPR151 activ: 1

What do the screens show for `CC(C)CCNC(=O)c1ccc2c(=O)n(Cc3ccco3)c(=S)[nH]c2c1`?
TEAD-YAP inh: -7; FBW7 activator: 0; MITF inh: -7; GPR151 activ: 0

How did COc1ccc(NC(=O)c2ccco2)cc1NC(=S)NC(=O)c1cccs1 do in these assays?
TEAD-YAP inh: 9; FBW7 activator: 0; MITF inh: 10; GPR151 activ: -1

How did CCOc1ccc(C2CC(=O)c3c([nH]c(C(=O)OC)c3C)C2)cc1OC (stereo not given) do in these assays?
TEAD-YAP inh: -12; FBW7 activator: 0; MITF inh: 13; GPR151 activ: 0

Results for Cc1cc(NC(=O)c2ccc(Br)cc2)ccc1O ?
TEAD-YAP inh: 80*; FBW7 activator: 0; MITF inh: 75*; GPR151 activ: 0; MITF inh conf: 17; AlphaScreen intf2: 14

What do the screens show for `O=c1[nH]cnc2nc(-c3ccco3)c(-c3ccco3)nc12`?
TEAD-YAP inh: 0; FBW7 activator: -1; MITF inh: 87*; GPR151 activ: 0; MITF inh conf: 60*; AlphaScreen DR: >7.6; AlphaScreen intf2: 5

What do the screens show for `O=[N+]([O-])c1ccc(CN2CCC(N3CCN(c4ccccc4)CC3)CC2)cc1`?
TEAD-YAP inh: 17; FBW7 activator: 1; MITF inh: 78*; GPR151 activ: -2; MITF inh conf: 4; AlphaScreen intf2: 5

How did CCN1CC2([N+](=O)[O-])C=C(C(=O)O)CC([N+](=O)[O-])(C1)C2 (stereo not given) do in these assays?
TEAD-YAP inh: 5; FBW7 activator: 0; MITF inh: 0; GPR151 activ: 3

Results for CCC(C)NS(=O)(=O)c1ccc(Br)cc1 (stereo not given) ?
TEAD-YAP inh: -5; FBW7 activator: 0; MITF inh: 8; GPR151 activ: 1

Screens deposited in PubChem by The Scripps Research Institute Molecular Screening Center.
